The campaign covered roughly 39,000 compounds. About 1,500 (3.8%) were called active. Only a selection was taken, and actives are over-represented in it overall.
These compounds were tested on HSkMC (human skeletal muscle cells) (assay: cytotoxicity call (relative viability < 0.9)). Conditions: 10 µM.

SMILES | cytotoxicity call
C[C@H]1CN([C@@H](C)CO)C(=O)c2cc(NC(=O)Nc3cccc4ccccc34)ccc2O[C@@H]1CN(C)S(=O)(=O)c1cccs1 | inactive
C[C@H]1CCCCO[C@@H](CN(C)C(=O)Nc2cccc3ccccc23)[C@@H](C)CN([C@@H](C)CO)C(=O)c2cc(NS(=O)(=O)c3cccs3)ccc2O1 | inactive
O=C(NC1CCCCC1)N1c2ccccc2C=Cc2ccccc21 | inactive
CC(C)NC(=O)Nc1ccc2c(c1)CC(=O)N([C@@H](C)CO)C[C@H](C)[C@@H](CN(C)C(=O)NC1CCCCC1)O2 | inactive
Cn1nnc2c(Cl)ncnc21 | inactive
C[C@H]1CN([C@@H](C)CO)C(=O)c2c(c3ccccc3n2C)-c2ccccc2CO[C@@H]1CN(C)Cc1ccc(C(F)(F)F)cc1 | inactive
COCC#Cc1cnc2c(c1)C(=O)N([C@@H](C)CO)C[C@@H](C)[C@@H](CN(C)C(C)=O)O2 | inactive
COc1ccc(NC(=O)Nc2ccc3c(c2)C(=O)N([C@H](C)CO)C[C@@H](C)[C@@H](CN(C)Cc2ccc(C(=O)O)cc2)OCCCC[C@H](C)O3)cc1 | inactive
Cc1noc(C)c1S(=O)(=O)Nc1ccc2c(c1)C(=O)N([C@@H](C)CO)C[C@H](C)[C@@H](CN(C)C(=O)Nc1ccccc1)OCCCC[C@@H](C)O2 | inactive
CCCCOc1cc(C(=O)OCCN(CC)CC)ccc1N.Cl | inactive
C[C@@H]1CN([C@@H](C)CO)C(=O)Cc2cc(NC(=O)Nc3cccc4ccccc34)ccc2O[C@H]1CN(C)C(=O)Nc1ccc(C(F)(F)F)cc1 | inactive
CO[C@@H]1CN(C)C(=O)c2cc(NC(=O)C3CCOCC3)ccc2OC[C@@H](C)N(Cc2cccnc2)C[C@@H]1C | inactive
C[C@@H]1CN([C@@H](C)CO)C(=O)c2cccc(NC(=O)Nc3ccc(C(F)(F)F)cc3)c2O[C@H]1CN(C)C(=O)Nc1ccc(C(F)(F)F)cc1 | inactive
C=CCOC(=O)[C@H]1[C@@H]2C(=O)O[C@@H](c3ccccc3)[C@@H](c3ccccc3)N2[C@@H](c2ccc(OCCOC(=O)[C@@H]3C[C@@H]4C(=O)N[C@@H](CCCCNC(C)=O)C(=O)N4[C@@H]3c3ccc(O)cc3)cc2)[C@]12C(=O)Nc1ccccc12 | inactive
Cc1nn(C)c(COc2ccc(N3CCN(S(=O)(=O)N(C)C)CC3)cc2)c1-c1cccc2c(CCCOc3cccc4ccccc34)c(C(=O)O)n(CCN3CCNCC3)c12 | inactive
COc1ccc(S(=O)(=O)N(C)C[C@@H]2OCCCC[C@H](C)Oc3ccc(NC(=O)CCC(F)(F)F)cc3C(=O)N([C@H](C)CO)C[C@H]2C)cc1 | inactive
CS(=O)(=O)CCNCc1nc(-c2ccc3ncnc(Nc4ccc(OCc5cccc(F)c5)c(Cl)c4)c3c2)cs1 | active
C[C@H](CO)N1C[C@H](C)[C@@H](CN(C)C(=O)C2CCCCC2)Oc2cc(-c3cncnc3)ccc2S1(=O)=O | inactive
O=C1c2ccccc2C(=O)c2c(NCCNCCO)ccc(NCCNCCO)c21 | active
O=C(N[C@@H]1CC=CC[C@H](CC(=O)N(CCO)Cc2ccccc2)C(=O)NC[C@H](c2ccccc2)OC1=O)OCC1c2ccccc2-c2ccccc21 | inactive

SMILES | cytotoxicity call
COc1ccc2c3c([nH]c2c1)[C@@H](CO)N(C[C@]13CCN(CC1)C(=O)Nc1ccc(cc1)F)C(=O)c1ccc(cc1)F | inactive
CN(C)S(=O)(=O)Nc1cccc(N)c1 | inactive
C[C@@H]1CN([C@@H](C)CO)C(=O)c2cc(NC(=O)Nc3ccc(C(F)(F)F)cc3)ccc2O[C@@H](C)CCCCO[C@H]1CN(C)Cc1ccc(Cl)c(Cl)c1 | inactive
C[C@@H]1CN([C@H](C)CO)C(=O)c2cc(NC(=O)Cc3ccccc3)ccc2O[C@@H](C)CCCCO[C@H]1CN(C)C(=O)Nc1cccc2ccccc12 | inactive
COc1cccc(-c2ccc3c(c2)O[C@H](CN(C)C(=O)C2CCOCC2)[C@H](C)CN([C@H](C)CO)S3(=O)=O)c1 | inactive
C[C@@H]1CCCCO[C@@H](CN(C)C(=O)Nc2cccc3ccccc23)[C@H](C)CN([C@@H](C)CO)C(=O)c2cc(NC(=O)Nc3cccc4ccccc34)ccc2O1 | active
C[C@@H]1CN([C@@H](C)CO)C(=O)c2cc(NS(=O)(=O)c3ccc(F)cc3)ccc2O[C@@H](C)CCCCO[C@@H]1CN(C)Cc1ccc(C(F)(F)F)cc1 | inactive
CC(C)Cn1c(=O)n(C)c(=O)c2[nH]cnc21 | inactive
C[C@H](CO)N1C[C@H](C)[C@H](CN(C)S(=O)(=O)c2cn(C)cn2)Oc2ccc(NC(=O)CCCCCC(=O)Nc3ccccc3N)cc2C1=O | inactive
C[C@H](CO)N1C[C@H](C)[C@@H](CN(C)S(=O)(=O)c2cn(C)cn2)OCc2cn(nn2)CCCC1=O | inactive
C[C@@H]1CN([C@@H](C)CO)C(=O)c2cccc(NC(=O)Nc3ccc(F)cc3)c2O[C@@H]1CN(C)Cc1ccc(-c2ccccc2)cc1 | active
C[C@@H]1CN([C@H](C)CO)C(=O)c2cc(NC(=O)C3CCCCC3)ccc2O[C@@H](C)CCCCO[C@@H]1CN(C)C(=O)Nc1cccc2ccccc12 | active
C[C@H]1CN([C@@H](C)CO)C(=O)Cc2cc(NS(=O)(=O)c3cccs3)ccc2O[C@H]1CN(C)S(=O)(=O)c1cccs1 | inactive
C[C@H](CO)N1C[C@H](C)[C@H](CN(C)Cc2ccncc2)Oc2ccc(NC(=O)Nc3cccc4ccccc34)cc2CC1=O | active
COc1cc(C(=O)OCCN2CCN(CCOC(=O)c3cc(OC)c(OC)c(OC)c3)CC2)cc(OC)c1OC | inactive
Nc1ccc(Nc2ccccc2)cc1 | inactive
O=C(C[C@H]1C[C@H]2c3cc(NC(=O)c4ccc5c(c4)OCO5)ccc3O[C@H]2[C@H](CO)O1)NCc1ccc(Oc2ccccc2)cc1 | active
C[C@@H]1CN([C@H](C)CO)C(=O)CCCn2nncc2CO[C@H]1CN(C)Cc1cccc2c1OCCCO2 | inactive
C[C@H](CO)N1C[C@H](C)[C@@H](CN(C)C(=O)Nc2ccc(C(F)(F)F)cc2)Oc2ncc(-c3ccc(C#N)cc3)cc2C1=O | inactive
CC(=O)N1Cc2cc(C(=O)NCc3cc(F)cc(F)c3)nc(-c3cccc(C4=CCCC4)c3)c2[C@H]1CCO | inactive

SMILES | cytotoxicity call
COc1ccc(CN(C)C[C@@H]2OCCCC[C@@H](C)Oc3ccc(NC(=O)c4ccncc4)cc3C(=O)N([C@@H](C)CO)C[C@@H]2C)cc1 | inactive
COc1ccc(CN(C)C[C@@H]2OCCCC[C@@H](C)Oc3ccc(NS(=O)(=O)c4ccc(OC)cc4)cc3C(=O)N([C@@H](C)CO)C[C@H]2C)cc1 | inactive
Cc1noc(C)c1NC(=O)N(C)C[C@H]1OCCCC[C@@H](C)Oc2ccc(NC(=O)c3ccccc3)cc2C(=O)N([C@@H](C)CO)C[C@H]1C | inactive
C[C@H]1CN([C@@H](C)CO)C(=O)Cc2cc(NS(=O)(=O)c3ccccc3)ccc2O[C@H]1CN(C)Cc1ccc(-c2ccccc2)cc1 | active
C[C@H]1CN([C@@H](C)CO)C(=O)Cc2cc(NC(=O)Nc3ccc4c(c3)OCO4)ccc2O[C@@H]1CN(C)Cc1ccc(Cl)c(Cl)c1 | inactive
COC1(NC(=O)C(C(=O)[O-])c2ccc(O)cc2)C(=O)N2C(C(=O)[O-])=C(CSc3nnnn3C)COC21.[Na+].[Na+] (stereo not given) | inactive
COc1ccc(NC(=O)Nc2ccc3c(c2)C(=O)N([C@H](C)CO)C[C@@H](C)[C@@H](CN(C)Cc2ccc(Cl)c(Cl)c2)O3)cc1 | inactive
CNCC1CCOCC1 | inactive
CC(C)NC(=O)Nc1ccc2c(c1)C(=O)N([C@@H](C)CO)C[C@H](C)[C@@H](CN(C)Cc1ccc(Cl)c(Cl)c1)OCCCC[C@@H](C)O2 | inactive
C[C@@H]1CN([C@@H](C)CO)C(=O)c2cc(NC(=O)Nc3ccc(C(F)(F)F)cc3)ccc2O[C@H]1CN(C)CC1CCCCC1 | active
O=C(C[C@@H]1C[C@H]2c3cc(NS(=O)(=O)c4ccc(F)cc4)ccc3O[C@H]2[C@H](CO)O1)NCc1ccccn1 | inactive
C[C@@H]1CN([C@H](C)CO)C(=O)c2cc(NS(=O)(=O)c3cn(C)cn3)ccc2O[C@@H]1CN(C)Cc1ccncc1 | inactive
COc1ccc(NC(=O)Nc2ccc3c(c2)C(=O)N([C@H](C)CO)C[C@@H](C)[C@H](CN(C)Cc2ccc(C(F)(F)F)cc2)OCCCC[C@H](C)O3)cc1 | inactive
CC(C)(C(=O)O)c1ccc([C@@H](O)CCCN2CCC(C(O)(c3ccccc3)c3ccccc3)CC2)cc1 | inactive
C[C@@H]1CCCCO[C@@H](CN(C)Cc2ccc(Cl)c(Cl)c2)[C@@H](C)CN([C@H](C)CO)C(=O)c2cc(NC(=O)Cc3ccccc3)ccc2O1 | active
COCC(=O)N1C[C@@H](C)[C@@H](OC)CN(C)C(=O)c2ccc(NC(=O)c3ccc(OC)cc3)cc2OC[C@@H]1C | inactive
CC(C)(C)C(=O)OCOP(=O)(OCOC(=O)C(C)(C)C)C(C)(Oc1ccc(O)cc1)P(=O)(OCOC(=O)C(C)(C)C)OCOC(=O)C(C)(C)C | inactive
C[C@H]1CCCCO[C@@H](CN(C)S(C)(=O)=O)[C@@H](C)CN([C@@H](C)CO)C(=O)c2cc(N(C)C)ccc2O1 | inactive
CCn1c(Cl)nc2c1c(=O)n(C)c(=O)n2C | inactive
COc1ccc(S(=O)(=O)N[C@H]2C=C[C@@H](CC(=O)N3CCN(c4ccccc4)CC3)O[C@H]2CO)cc1 | inactive
